Bioassay records (PubChem BioAssay)
Sampled rows, rich in hits. Any-hit rate of the full collection: about 7.3%.
Tau ThT inhib: tau fibrillization inhibition (ThT binding); recombinant tau K18 P301L, heparin-induced fibrillization, ThT fluorescence; P10636; Potency, µM (top dose mostly 57.4 µM), without a hit: at the highest dose activity, negative = inhibition, usual class: inhibitors; 2.1% of 270,000 active; further: nearly all actives have a fitted effect of over 55% in size
Target sequence (P10636 561-689 P618L limits assumed): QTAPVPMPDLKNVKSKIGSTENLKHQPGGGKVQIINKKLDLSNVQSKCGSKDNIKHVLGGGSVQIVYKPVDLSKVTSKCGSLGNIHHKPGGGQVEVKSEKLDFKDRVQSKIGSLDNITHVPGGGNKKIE
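Aggregation was driven by heparin (20 uM final) acting on recombinant tau […] bearing P301L in 100 mM sodium acetate pH 7; fibrils were detected with Thioflavin T.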
Tau fluor counter: counter-screen for tau fibril formation inhibitors; tau K18 P301L Alexa594 fluorescence, heparin fibrillization; Potency, µM (doses to about 57.7 µM), without a hit: top-dose activity change, negative = decrease; 0.93% of 280,000 active; further: nearly all actives have a fitted effect of over 55% in size
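Human tau K18 P301L (15 uM unlabeled, 0.24 uM Alexa 594-labeled) in 100 mM sodium acetate pH 7 with 20 uM heparin, 6 hr at 37 C. ThT 30 uM added, 1 hr ambient; Alexa 594 FP and total fluorescence read at 555/632 nm.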
Tau fibril FP: tau fibrillization inhibition (FP); P10636; K18 P301L tau heparin fibrillization, Alexa594 FP, 6 h; Potency, µM (series often up to 57.7 µM), for the others: at the top dose activity, negative = inhibition, hits mostly inhibitors; 0.39% of 280,000 active; AID 1468; further: nearly all actives have a fitted effect of over 55% in size
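Human tau K18 […] P301L fragment, 15 uM unlabeled plus 0.24 uM Alexa 594-labeled tau (final), with compound and 20 uM heparin in 100 mM sodium acetate pH 7; 6 hr at 37 C, then Alexa 594 FP read.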
VP16 counter: counter-screen for ROR gamma inhibitors: Gal4-VP16 reporter. Drosophila S2 Gal4-VP16 UAS-luciferase, luminescence, 20 h. Potency, µM (top dose mostly 53.6 µM), without a hit: top-dose activity, negative = inhibition, actives largely listed as inhibitors. 3.5% of 310,000 active;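 further: Gal4-VP16 expression switched on by copper sulfate through the metallothionein promoter; nearly all actives have a fitted effect of over 50% in size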
RORgamma inh: inhibitors of mouse ROR gamma transcriptional activity; P51450; Drosophila S2 Gal4-RORgamma UAS-luciferase reporter, 20 h; Potency, µM (top dose mostly 53.6 µM), for the others: at the top dose activity change, negative = inhibition, most hits filed as inhibitors; 5.4% of 310,000 active; AID 2551; further: nearly all actives have a fitted effect of over 60% in size
Target sequence (P51450 whole entry, looked up, the tested form may be a part): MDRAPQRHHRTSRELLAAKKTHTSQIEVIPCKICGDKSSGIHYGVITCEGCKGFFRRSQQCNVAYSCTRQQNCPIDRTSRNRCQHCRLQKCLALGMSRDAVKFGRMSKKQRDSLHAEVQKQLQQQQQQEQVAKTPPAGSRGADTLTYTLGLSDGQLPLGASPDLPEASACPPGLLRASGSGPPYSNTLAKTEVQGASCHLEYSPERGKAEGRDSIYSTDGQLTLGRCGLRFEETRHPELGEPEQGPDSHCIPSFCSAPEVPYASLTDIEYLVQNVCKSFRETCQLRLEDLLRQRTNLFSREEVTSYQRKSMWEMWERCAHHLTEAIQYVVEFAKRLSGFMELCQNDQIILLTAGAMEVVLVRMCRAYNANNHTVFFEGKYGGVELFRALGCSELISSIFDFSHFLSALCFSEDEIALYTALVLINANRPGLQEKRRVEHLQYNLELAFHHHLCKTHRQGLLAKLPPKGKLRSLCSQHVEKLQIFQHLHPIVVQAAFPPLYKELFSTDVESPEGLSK
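A Gal4/UAS one-hybrid system in insect cells: metallothionein-promoter Gal4–ROR gamma fusion plus Photinus luciferase reporter. Copper sulfate 700 uM final, 20 hr ambient incubation, luminescent detection after 10 min with reagent.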
Numbers without * were called inactive; ? = inconclusive; . = not tested or not shown; [ ] = remark or other dose. The call rests on the fitted dose curve; in most records, active means well fitted curve in the direction sought with a large enough effect; inconclusive means small, poorly fitted or top-dose-only effect, or another doubt; inactive means no such curve, though single readings can be large; an effect the other way counts as inactive or inconclusive. On the % scale 0 is the no-effect control and ±100 the full control effect; potency means the concentration at half of the fitted maximal effect.

SMILES	Tau ThT inhib	Tau fluor counter	Tau fibril FP	VP16 counter	RORgamma inh
CC1=CC2(O)OCCN(CCO)C2=CC1=O (configuration not stated)	28µM*	?	?	16µM*	16µM*
Cc1cc(C(=O)NC(=S)Nc2ccccc2N2CCOCC2)ccc1[N+](=O)[O-]	-14%	?	7%	14µM*	2.8µM*
NC(=O)COC(=O)CCCSc1nc2ccccc2s1	-5%	-7%	-1%	13µM*	7.9µM*
CN(C)c1nc(=NCc2ccco2)ss1	8.9µM*	-13%	14µM*	?	?
O=C(c1ccc2c(c1)N(Cc1ccccc1)C(=O)c1ccccc1S2(=O)=O)N1CCN(c2ccccn2)CC1	9%	-10%	1%	.	.
NS(=O)(=O)c1ccc(NC(=S)Nc2ccc(S(=O)(=O)N3CCCC3)cc2)cc1	-13%	?	?	-2%	3%
CCOc1cc(N2CCOCC2)c(OCC)cc1NC(=O)c1ccc2ccccc2n1	25µM*	?	12%	-16%	0%
COc1ccc(NCc2nnc(SCC(=O)Nc3nc(-c4ccccc4)cs3)n2-c2ccccc2)cc1	6%	?	17%	5µM*	8%
COc1ccc(S(=O)(=O)N2CCN(c3ccc(F)cc3)CC2)cc1C(=O)N1CCCC1	.	.	.	-11%	0%
Cc1ccc(C(O)(COC(=O)C(C)C)COC(=O)C(C)C)c(O)c1	?	-19%	1%	32µM*	-106%
Cc1cc(C)c(NC(=O)CN2C(=O)CCSc3ccc(S(=O)(=O)N4CCCC4)cc32)c(C)c1	0%	-1%	-9%	.	.
Cc1[nH]c(=S)c(C#N)c(C)c1CCC#N	.	7%	4%	-16%	14µM*
CC(=O)NC(=S)Nc1ccc(NC(=O)c2cccs2)cc1	?	-13%	4%	29%	44%
COc1ccccc1N1CCN(/N=C/C=C/c2ccccc2[N+](=O)[O-])CC1	14µM*	?	12%	-18%	-18%
Cc1ccc(NC(=S)c2nc3ccccc3s2)cc1	?	-22%	-4%	2µM*	1µM*
CC1(c2ccc(OC(F)F)cc2)NC(=O)N(/N=C/c2c(O)ccc3ccccc23)C1=O (configuration not stated)	-16%	?	?	14µM*	?
CC(C)n1c(CN(C)Cc2ccccc2)nc2c1c(=O)n(C)c(=O)n2C	.	.	.	1.3µM*	?
CCc1ccc(NCc2cc3cc(OC)c(OC)cc3n(CC(=O)Nc3cc(C)ccc3C)c2=O)cc1	11%	?	16%	.	.
O=C(Nc1ccc2c(c1)CCC2)c1ccc(Br)o1	?	-13%	2%	-5%	1%
O=C(c1ccccc1)N1CCN(c2ccc(NCc3ccc4c(c3)OCO4)cc2)CC1	?	-2%	-1%	?	24%
CCOc1ccc(-c2nnc(NC3=NCCCCC3)o2)cc1	-22%	-9%	4%	-21%	-16%
C/C=C\C1=C(CO)C(=O)[C@@H]2OC2C1=O (some centres not stated)	3.5µM*	?	?	-25%[10 µM]	?
CN(C)CCCn1cc(C2=C(c3c[nH]c4ccccc34)C(=O)NC2=O)c2ccccc21	13µM*	20µM*[quencher]	2%	-30%	-5%
NNC(=O)c1cc(-c2ccc(O)cc2)nc2ccc(Br)cc12	-3%	?	-5%	?	13µM*
COc1cc(CNc2ccc(O)cc2)cc(Br)c1OCc1ccccc1F	25µM*	13µM*[quencher]	?	?	-22%
SMILES	Tau ThT inhib	Tau fluor counter	Tau fibril FP	VP16 counter	RORgamma inh
C=CCOC(=O)CSCC(NC(=O)OC(C)(C)C)C(=O)OCC (configuration not stated)	-3%	-5%	-8%	11µM*	8.9µM*
CCC[C@H]1C[C@H](C(=O)N[C@H]([C@@H]2O[C@H](SC)[C@@H](O)[C@H](O)[C@@H]2O)[C@H](C)O)N(C)C1	.	.	.	-3%[17 µM]	14%[16.9 µM]
CCc1c(C(=O)N/N=C/c2cccs2)nnn1-c1nonc1N	.	.	.	?	13µM*
CC(=O)OCC(=O)[C@@]12OC3(CCCC3)O[C@@H]1C[C@H]1[C@@H]3CCC4=CC(=O)C=C[C@]4(C)[C@@]3(F)[C@@H](O)C[C@@]12C	-18%	-21%	11%	-8%	8.9µM*
COc1cc(OC)c(NC(=O)Nc2cccc(OCc3cc(=O)n4ccccc4n3)c2)cc1Cl	?	6.3µM*[quencher]	8%	.	.
CCN(CC)c1ccc(/C=N/Nc2nc(C)cc(=O)[nH]2)c(O)c1	?	?	18%	3.2µM*	5µM*
N#Cc1cccc(-c2ccc3ncnc(NCCN4CCOCC4)c3c2)c1	.	.	.	-10%	30%
C/C(=N\NC(=O)c1c(Cl)c(C)nn1C)c1ccc(NC(=O)c2ccncc2)cc1	?	-27%	-11%	-5%	-38%
C=CCNC(=O)c1ccc(-c2cccc([N+](=O)[O-])c2)o1	?	-12%	8%	-1%	9%
COc1cccc(Cn2c(NCc3ccco3)nc3c2c(=O)n(C)c(=O)n3C)c1	-4%	-6%	10%	2.8µM*	-38%
Cc1ccc(N2C(=O)/C(=C/c3cccnc3)SC2=S)cc1	5%	5%	-4%	2%	-34%
Cc1nc2ccc(S(=O)(=O)NC(C(=O)NCc3ccc(Cl)cc3)C(C)C)cc2s1 (configuration not stated)	-4%	-15%	0%	.	.
Cc1c(C(=O)N2CCOCC2)sc(NC(=O)c2ccc([N+](=O)[O-])cc2)c1C#N	.	.	.	1%	14%
COc1cccc(C(=O)COc2cccc(NC(=O)c3cccc([N+](=O)[O-])c3)c2)c1	?	14µM*[quencher]	7%	1%	?
CCOC(=O)c1c(-c2ccc(C)o2)csc1NC(=S)NC(=O)c1ccccc1Br	?	-22%	-15%	10µM*	7.9µM*
COc1ccc(NC(=O)Nc2cc3oc4ccccc4c3cc2OC)cc1	?	8.9µM*[quencher]	?	-5%	29%
Cc1nc2cc(-c3ccccc3)nn2c(C)c1CCC(=O)NCc1cccc(Cl)c1	5%	-7%	-6%	.	.
CCCOP(=O)(c1ccc(N(C)C)cc1)C(O)c1ccc(Cl)cc1 (configuration not stated)	.	.	.	5%	13%
CCOC(=O)C(C(=O)OCC)C(Nc1ccc(Br)cc1)c1ccccc1 (configuration not stated)	?	11%	11%	?	11µM*
COc1ccc(CNC(=O)C2CCN(S(=O)(=O)c3ccc4c(ccn4C)c3)CC2)cc1	-2%	-19%	6%	.	.
CC(OC(=O)CCCSc1nc2ccccc2s1)C(=O)NC(N)=O (configuration not stated)	0%	7%	6%	4µM*	4.5µM*
O=c1[nH]ncc(N/N=C\c2ccc(O)cc2O)c1Cl	?	-19%	14%	6%	-9%
